# Unmarked numbers belong to inactive results. Inconclusive results are not listed. Where a call stands in place of a potency, no number is given. Active and inactive are the calls of the source. Unless noted, the call rests on the fitted dose curve; in most records, active means well fitted curve in the direction sought with a large enough effect in the repeat runs; inconclusive means weak or mixed curves; inactive means no such curve, though single readings can be large; an effect the other way counts as inactive or inconclusive.
# Assays:
# [1] = qHTS assay to identify small molecule agonists of H2AX (AID 1224845; active means well fitted activation curve with a large enough effect in the signal ratio in the repeat runs, not every such curve was filed as active; the % refers to the signal ratio)
# Summary of the method: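 Wild-type CHO-K1 cells plated overnight, then exposed 3 hr at 37C to compounds at 15 concentrations (0.76% DMSO). Lysed, then HTRF anti-pH2AX(S139)-cryptate/anti-H2AX-d2 detection after 24 hr at room temperature; emissions 665 and 620 nm.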
# [2] = qHTS assay to identify small molecule agonists of the hypoxia (HIF-1) signaling pathway (AID 1224846; active means well fitted activation curve with a large enough effect in the signal ratio in the repeat runs, not every such curve was filed as active; the % refers to the signal ratio)
# Summary of the method: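 ME-180 HRE-bla reporter cells; compounds in DMSO, 17 h at 37C; read-out beta-lactamase via CCF4-AM FRET.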
# [3] = qHTS assay to identify small molecule agonists of H2AX - cell viability counter screen (AID 1224847; calls by dose curve; further: top concentration of the series differs between compounds; nearly all actives have a fitted effect of over 30% in size)
# Summary of the method: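 After overnight plating of 1000 CHO-K1 cells per well, a 15-concentration compound series was applied for 3 hr at 37C. Luminescence from CellTiter-Glo, read following 30 min at room temperature, reflected cell viability.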
# [4] = qHTS assay to identify small molecule antagonists of the estrogen related receptor (ERR) signaling pathway from Tox21 library (AID 1224848); further: nearly all actives have a fitted effect of over 50% in size
# Summary of the method: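 Tox21 10K compounds in DMSO tested for ERR pathway antagonism in NTP's ERR cell line; 18 h, 37 C exposure; ONE-Glo luminescence.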
# [5] = qHTS assay to identify small molecule agonists of the estrogen related receptor (ERR) signaling pathway from Tox21 library (AID 1224849; calls by dose curve; further: nearly all actives have a fitted effect of over 15% in size); details: ERR reporter cell line, ONE-Glo luciferase, 18 h
# Summary of the method: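 Luciferase activity in ERR pathway reporter cells served as the agonist readout; exposure lasted 18 h at 37 C, with ONE-Glo detection after 30 min at room temperature.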
# [6] = qHTS RealTime-Glo MT Cell Viability Assay in HepG2 cells - 24 hour (AID 1224867); further: nearly all actives have a fitted effect of over 50% in size
# Summary of the method: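 Cell number in HepG2 cultures estimated from NanoLuc luminescence generated by metabolic reduction of a prosubstrate by living cells. The homogeneous, nonlytic format allowed repeated reads at 0, 8, 16, 24, 32 and 40 h of compound exposure.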
# [7] = qHTS RealTime-Glo MT Cell Viability Assay in HEK293 cells - 32 hour (AID 1224868); further: top concentration of the series differs between compounds; nearly all actives have a fitted effect of over 50% in size
# Summary of the method: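 Homogeneous bioluminescent viability format in HEK293 cells (600 cells/well). Following 5 h at 37 C/5% CO2, 23 nL compound was pintooled; the signal was measured repeatedly during 40 h incubation.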
# [8] = A CellTox Green Cytotoxicity Assay to monitor cytotoxicity in HEK293 cells - 0 hour (AID 1224869); further: nearly all actives have a fitted effect of over 50% in size; further: potency means the concentration at half of the fitted maximal effect
# Summary of the method: (§1)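 Real-time, in one plate: 600 HEK293 cells/well with dead-cell DNA dye, pinned compound after 5 h, 37 C incubation over 40 h; viable cells give no appreciable fluorescence.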
# [9] = qHTS RealTime-Glo MT Cell Viability Assay in HepG2 cells - 40 hour (AID 1224870); further: nearly all actives have a fitted effect of over 50% in size
# Summary of the method: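 HepG2 cells mixed with RealTime-Glo MT reagents (NanoLuc plus cell-permeant prosubstrate) were seeded at 600 cells/well, incubated 5 h at 37 C/5% CO2, then pinned with compounds in DMSO; nonlytic luminescence tracked viability during 40 h treatment.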
# [10] = A CellTox Green Cytotoxicity Assay to monitor cytotoxicity in HEK293 cells - 40 hour (AID 1224871); further: nearly all actives have a fitted effect of over 45% in size; further: potency means the concentration at half of the fitted maximal effect
# Summary of the method: as §1
SMILES,Potency [1],Potency [2],Potency [3],Potency [4],"activity change, positive = activation ([5]; at 92.4 µM (top of the series)) [%]",Potency [6],Potency [7],Potency [8],Potency [9],Potency [10],"activity change, positive = activation ([5]; at 42.5 µM (top of the series)) [%]"
Cc1ccc(C)cc1,inactive,inactive,inactive,inactive,0.373,inactive,inactive,inactive,inactive,inactive,
CC(=O)c1ccc(C(C)=O)cc1,inactive,inactive,inactive,inactive,-2.27,inactive,inactive,inactive,inactive,inactive,
OC[C@H]1O[C@H](O[C@H]2O[C@H](CO)[C@@H](O)[C@H](O)[C@H]2O)[C@H](O)[C@@H](O)[C@@H]1O,inactive,inactive,inactive,inactive,8.53,inactive,inactive,inactive,inactive,inactive,
O=C(O)c1cc(=O)c2ccccc2o1,inactive,inactive,inactive,inactive,,inactive,,inactive,inactive,inactive,-3.87
CN(C)C(=O)COC(=O)Cc1ccc(OC(=O)c2ccc(N=C(N)N)cc2)cc1,inactive,inactive,inactive,inactive,,inactive,inactive,inactive,inactive,inactive,-1.22
Cc1cccc(C)c1NC(=O)c1ccc(N)cc1,inactive,inactive,inactive,inactive,,inactive,inactive,inactive,inactive,inactive,5.09
CCC(COC(=O)CCS)(COC(=O)CCS)COC(=O)CCS,inactive,inactive,inactive,inactive,4.52,inactive,inactive,inactive,inactive,inactive,
CCOc1ccc2ccccc2c1C(=O)N[C@@H]1C(=O)N2[C@@H]1SC(C)(C)[C@@H]2C(=O)O,inactive,inactive,inactive,inactive,,inactive,inactive,,inactive,inactive,-0.57
Cc1ccc(-c2ccccc2)cc1,inactive,inactive,inactive,inactive,-3.62,inactive,,inactive,inactive,,
Clc1sc(Cl)c(Cl)c1Cl,inactive,inactive,inactive,inactive,4.94,inactive,inactive,inactive,inactive,inactive,
CC(C)OC(=O)C(O)(CC(=O)O)CC(=O)O,inactive,inactive,inactive,inactive,4.45,inactive,inactive,inactive,inactive,inactive,
O=C(O)c1cccc(C(F)(F)F)c1,inactive,inactive,inactive,inactive,-2.71,inactive,inactive,,inactive,inactive,
CCCCCCC1CCCC(=O)O1 (centres undefined),inactive,inactive,inactive,inactive,0.936,inactive,inactive,,inactive,inactive,
COC(=O)c1ccccc1C,inactive,inactive,inactive,inactive,3.57,inactive,inactive,inactive,inactive,inactive,
CC(C)(c1cc(Br)c(OCC(Br)CBr)c(Br)c1)c1cc(Br)c(OCC(Br)CBr)c(Br)c1 (centres undefined),inactive,inactive,inactive,inactive,,inactive,inactive,inactive,inactive,inactive,2.35
CC(C)CCCCCOC(=O)CCS,inactive,inactive,inactive,inactive,3.69,inactive,inactive,inactive,inactive,inactive,
C=C(C)c1cccc(C(=C)C)c1,inactive,inactive,inactive,,,inactive,inactive,inactive,inactive,inactive,
O[C@@H]([C@H](O)[C@H](O)CBr)[C@H](O)CBr,inactive,inactive,inactive,,,inactive,inactive,inactive,inactive,inactive,
CCO[Si](OCC)(OCC)OCC,inactive,inactive,inactive,,,inactive,inactive,inactive,inactive,inactive,
O=[N+]([O-])c1cccc(C(F)(F)F)c1,inactive,inactive,inactive,,,inactive,inactive,inactive,inactive,inactive,
CCCC(=O)OCCc1ccccc1,inactive,inactive,inactive,,,inactive,inactive,43.6 µM (active),inactive,49 µM (active),
Nc1nc(N)nc(-c2cc(Cl)ccc2Cl)n1,inactive,inactive,inactive,,,inactive,inactive,inactive,inactive,inactive,
Cc1c(C)c2c(c(C)c1O)CC[C@@](C)(CCC[C@H](C)CCC[C@H](C)CCCC(C)C)O2,inactive,inactive,inactive,,,inactive,inactive,inactive,inactive,inactive,
O=C(/C=C/c1ccccc1)OC/C=C/c1ccccc1,inactive,inactive,inactive,inactive,3.92,inactive,,inactive,inactive,inactive,
